mHTT-CaM PPI inh: mutant huntingtin-calmodulin interaction inhibitors – biochemical, AlphaScreen, primary screen; P42858; AlphaScreen His-mHTT/GST-CaM binding, luminescence; inhibition, % at 15 µM; 190,000 tested, 3.6% active;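 also: 0% = both proteins with DMSO and 100% = one protein alone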
Target sequence (P42858 whole entry, looked up, stated change not applied): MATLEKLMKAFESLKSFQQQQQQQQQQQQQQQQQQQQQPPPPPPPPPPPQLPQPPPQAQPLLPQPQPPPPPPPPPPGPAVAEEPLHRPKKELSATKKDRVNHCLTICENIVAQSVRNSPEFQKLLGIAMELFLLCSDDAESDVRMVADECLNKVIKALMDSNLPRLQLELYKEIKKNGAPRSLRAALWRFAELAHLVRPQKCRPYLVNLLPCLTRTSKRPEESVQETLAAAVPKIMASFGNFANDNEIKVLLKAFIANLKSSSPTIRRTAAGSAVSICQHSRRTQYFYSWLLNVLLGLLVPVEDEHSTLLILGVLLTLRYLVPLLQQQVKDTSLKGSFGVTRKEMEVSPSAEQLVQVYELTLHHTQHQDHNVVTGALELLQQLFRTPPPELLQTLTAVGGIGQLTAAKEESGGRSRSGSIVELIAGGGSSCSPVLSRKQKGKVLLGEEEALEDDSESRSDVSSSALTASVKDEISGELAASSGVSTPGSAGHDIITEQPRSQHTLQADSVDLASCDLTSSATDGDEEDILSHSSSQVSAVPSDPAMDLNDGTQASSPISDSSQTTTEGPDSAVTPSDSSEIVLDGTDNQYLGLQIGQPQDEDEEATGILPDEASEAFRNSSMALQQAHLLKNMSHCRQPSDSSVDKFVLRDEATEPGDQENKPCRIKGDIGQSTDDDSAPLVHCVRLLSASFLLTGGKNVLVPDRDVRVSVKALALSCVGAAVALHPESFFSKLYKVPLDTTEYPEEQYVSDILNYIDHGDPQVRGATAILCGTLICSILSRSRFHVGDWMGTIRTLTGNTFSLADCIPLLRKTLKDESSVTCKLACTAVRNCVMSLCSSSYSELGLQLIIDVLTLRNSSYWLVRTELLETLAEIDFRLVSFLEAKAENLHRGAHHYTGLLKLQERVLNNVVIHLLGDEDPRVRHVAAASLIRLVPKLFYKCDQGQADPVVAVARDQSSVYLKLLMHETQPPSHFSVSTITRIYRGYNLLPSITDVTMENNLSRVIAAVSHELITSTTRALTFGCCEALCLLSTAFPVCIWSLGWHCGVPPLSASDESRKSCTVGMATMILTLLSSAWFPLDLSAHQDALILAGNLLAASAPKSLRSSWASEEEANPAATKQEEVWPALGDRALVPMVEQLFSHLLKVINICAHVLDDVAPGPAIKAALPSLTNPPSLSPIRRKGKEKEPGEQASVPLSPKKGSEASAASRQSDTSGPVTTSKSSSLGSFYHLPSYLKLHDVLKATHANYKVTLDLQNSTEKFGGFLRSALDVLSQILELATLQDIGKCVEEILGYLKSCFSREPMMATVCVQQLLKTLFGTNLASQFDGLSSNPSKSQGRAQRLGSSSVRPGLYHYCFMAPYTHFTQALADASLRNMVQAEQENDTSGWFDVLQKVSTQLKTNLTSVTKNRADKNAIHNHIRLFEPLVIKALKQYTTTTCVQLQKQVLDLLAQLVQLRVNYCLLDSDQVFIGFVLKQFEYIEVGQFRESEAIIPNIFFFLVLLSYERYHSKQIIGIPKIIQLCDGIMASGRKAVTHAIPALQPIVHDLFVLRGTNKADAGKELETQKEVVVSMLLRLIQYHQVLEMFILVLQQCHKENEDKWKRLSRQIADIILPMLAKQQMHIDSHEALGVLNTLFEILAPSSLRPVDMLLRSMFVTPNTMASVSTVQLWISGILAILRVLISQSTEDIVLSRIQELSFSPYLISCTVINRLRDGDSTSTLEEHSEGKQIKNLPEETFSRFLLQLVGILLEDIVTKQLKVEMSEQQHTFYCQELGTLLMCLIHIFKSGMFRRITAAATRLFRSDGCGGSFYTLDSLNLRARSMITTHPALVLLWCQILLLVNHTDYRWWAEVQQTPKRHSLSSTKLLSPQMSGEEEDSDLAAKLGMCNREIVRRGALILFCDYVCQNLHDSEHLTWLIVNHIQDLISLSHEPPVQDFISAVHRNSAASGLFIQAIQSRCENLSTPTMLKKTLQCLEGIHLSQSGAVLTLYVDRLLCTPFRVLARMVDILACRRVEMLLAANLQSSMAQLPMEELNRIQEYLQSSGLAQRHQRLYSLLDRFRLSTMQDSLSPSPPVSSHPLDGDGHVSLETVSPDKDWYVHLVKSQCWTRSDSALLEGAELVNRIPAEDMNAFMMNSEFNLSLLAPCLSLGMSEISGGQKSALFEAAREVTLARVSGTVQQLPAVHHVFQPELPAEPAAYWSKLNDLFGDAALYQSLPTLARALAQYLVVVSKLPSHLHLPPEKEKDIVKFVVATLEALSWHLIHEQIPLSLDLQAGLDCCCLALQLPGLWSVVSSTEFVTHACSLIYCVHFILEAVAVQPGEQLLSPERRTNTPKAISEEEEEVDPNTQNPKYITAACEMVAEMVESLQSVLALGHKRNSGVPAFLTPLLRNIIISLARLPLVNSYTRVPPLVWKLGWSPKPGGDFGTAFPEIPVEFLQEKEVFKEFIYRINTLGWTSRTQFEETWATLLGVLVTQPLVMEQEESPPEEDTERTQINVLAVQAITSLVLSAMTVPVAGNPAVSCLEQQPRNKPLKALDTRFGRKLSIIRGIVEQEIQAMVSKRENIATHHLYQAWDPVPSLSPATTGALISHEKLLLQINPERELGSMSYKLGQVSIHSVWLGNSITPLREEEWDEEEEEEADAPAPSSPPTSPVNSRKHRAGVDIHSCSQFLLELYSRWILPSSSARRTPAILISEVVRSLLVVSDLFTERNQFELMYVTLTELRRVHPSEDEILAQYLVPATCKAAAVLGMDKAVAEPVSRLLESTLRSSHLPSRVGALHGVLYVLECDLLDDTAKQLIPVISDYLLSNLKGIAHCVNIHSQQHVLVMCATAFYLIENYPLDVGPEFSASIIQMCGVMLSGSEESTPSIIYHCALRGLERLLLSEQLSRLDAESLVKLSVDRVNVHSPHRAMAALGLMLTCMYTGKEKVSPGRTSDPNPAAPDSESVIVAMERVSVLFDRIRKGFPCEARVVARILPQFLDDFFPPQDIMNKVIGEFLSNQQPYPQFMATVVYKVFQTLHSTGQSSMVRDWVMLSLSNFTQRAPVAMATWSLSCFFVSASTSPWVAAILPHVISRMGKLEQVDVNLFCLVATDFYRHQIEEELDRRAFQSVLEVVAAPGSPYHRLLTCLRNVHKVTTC
Pf apPOL inh: Pf-apPOL inhibitors, biochemical, fluorescence | 210,000 tested, 0.25% active | inhibition, % at 10 µM | Plasmodium falciparum apicoplast DNA polymerase (apPOL) | Recombinant Pf-apPOL, molecular beacon fluorescence, 1.5 h
Starred values were filed as active, the others as inactive. Shown are actives, neighbours in structure and some others; about 3.5% of the full set was active somewhere. Rule as the data show it: active = inhibition above about 50%; inactive = the rest.

How did CN1C(=O)/C(=c2\sc3nc(=O)c(Cc4ccccc4)nn3c2=O)c2ccccc21 do in these assays?
mHTT-CaM PPI inh: -6; Pf apPOL inh: -3

What do the screens show for `O=C(Cc1nc(-c2ccccn2)n[nH]1)Nc1cccc(Cl)c1`?
mHTT-CaM PPI inh: 99*; Pf apPOL inh: -12

What do the screens show for `CC1=C(C(=O)Nc2cccc(C(F)(F)F)c2)C(c2ccc(N(C)C)cc2)C2=C(CCCC2=O)N1` (stereo unspecified)?
mHTT-CaM PPI inh: 57*; Pf apPOL inh: -3

How did N#CC1=C(N)N(c2ccc(Br)cc2)C2=C(C(=O)CCC2)C1c1ccsc1 (stereo unspecified) do in these assays?
mHTT-CaM PPI inh: 8; Pf apPOL inh: 0

What do the screens show for `CCCC1c2cccn2CCN1C(=O)Nc1ccc(C)c(F)c1` (stereo unspecified)?
mHTT-CaM PPI inh: 51*; Pf apPOL inh: 3

How did CCOC1(NC(=O)c2ccc(Br)cc2)C(C)=CC(=O)C=C1C do in these assays?
mHTT-CaM PPI inh: -2; Pf apPOL inh: 4

What do the screens show for `CCc1ccc2cc(-c3ccc(Cl)cc3)cn2c1`?
mHTT-CaM PPI inh: 59*; Pf apPOL inh: -2

How did O=C(NCCN1CCC(Cc2ccccc2)CC1)c1ccc2c(c1)NC(=O)C1CCCCN21 (stereo unspecified) do in these assays?
mHTT-CaM PPI inh: 97*; Pf apPOL inh: 2

What do the screens show for `CC1=NN(c2ccc(Cl)c(Cl)c2)C(=O)/C1=C/c1ccc(-c2ccc3c(c2)C(=O)OC3)o1`?
mHTT-CaM PPI inh: 38; Pf apPOL inh: -9

Results for CCn1c(C2CCN(C(=O)c3cccc(Cl)c3)C2)nc2cccnc21 (stereo unspecified) ?
mHTT-CaM PPI inh: 3; Pf apPOL inh: -7

How did CCN1CCC2(CC1)N=C(c1ccccc1O)CC(c1ccccc1O)N2 (stereo unspecified) do in these assays?
mHTT-CaM PPI inh: 35; Pf apPOL inh: -3

How did CC(=O)N1CCc2ccccc2C1C(=O)NCc1c(C)cc(C)cc1C (stereo unspecified) do in these assays?
mHTT-CaM PPI inh: 32; Pf apPOL inh: -3

How did NC(=Nc1nc2ccccc2o1)NC(=O)c1cccc(F)c1 do in these assays?
mHTT-CaM PPI inh: -3; Pf apPOL inh: -5

Results for COc1cccc(-c2nc(-c3ccc4ncn(C)c4c3)no2)c1 ?
mHTT-CaM PPI inh: -8; Pf apPOL inh: -6

How did O=[N+]([O-])c1cc(F)c(N2CCOCC2)cc1N1CCCCC1 do in these assays?
mHTT-CaM PPI inh: 26; Pf apPOL inh: -12

What do the screens show for `COc1cc(N2CN=c3s/c(=C\c4ccccc4)c(=O)n3C2)cc(OC)c1OC`?
mHTT-CaM PPI inh: 35; Pf apPOL inh: -8

How did Cc1nc2c(C(=O)NCCc3ccccc3)c[nH]n2c(=O)c1Cc1ccccc1F do in these assays?
mHTT-CaM PPI inh: 29; Pf apPOL inh: -5

Results for CC(C)n1c(C(O)c2ccc(OCc3ccccc3)cc2)nc2ccccc21 (stereo unspecified) ?
mHTT-CaM PPI inh: 81*; Pf apPOL inh: 10

How did CC1=C(C(=O)Nc2ccccn2)C(c2ccc(OCc3ccccc3)cc2)n2nnnc2N1 (stereo unspecified) do in these assays?
mHTT-CaM PPI inh: 46; Pf apPOL inh: 6

What do the screens show for `Oc1c(CN2CCN(Cc3ccc4cccnc4c3O)CC2)ccc2cccnc12`?
mHTT-CaM PPI inh: 100*; Pf apPOL inh: -11

How did O=c1c(-c2ccc(Br)cc2)coc2cc(O)cc(O)c12 do in these assays?
mHTT-CaM PPI inh: 52*; Pf apPOL inh: 33

Results for Cc1ccc2c(c1)/C(=C/c1ccc(Cl)cc1)C(=O)N2 ?
mHTT-CaM PPI inh: 36; Pf apPOL inh: -2

How did Cn1nc(C(=O)NCc2ccc(Cl)cc2)c2c1CCN(C(=O)C1CCCCC1)C2 do in these assays?
mHTT-CaM PPI inh: 93*; Pf apPOL inh: -1

Results for CS(=O)(=O)N1CCN(c2ccc([N+](=O)[O-])c(Sc3nnnn3-c3ccccc3)c2)CC1 ?
mHTT-CaM PPI inh: -4; Pf apPOL inh: -4

Results for CC1=CC(C)(C)N(C(O)C(Cl)(Cl)Cl)c2ccccc21 (stereo unspecified) ?
mHTT-CaM PPI inh: 22; Pf apPOL inh: -6

What do the screens show for `Cc1ccc(C)c(NC(=O)CSc2cccc3cccnc23)c1`?
mHTT-CaM PPI inh: 10; Pf apPOL inh: -2

Results for O=[N+]([O-])c1ccccc1/C=C/CN1CCN(c2ncccn2)CC1 ?
mHTT-CaM PPI inh: 6; Pf apPOL inh: -5

What do the screens show for `CC(C)N(C(=O)c1cccs1)C(C)C`?
mHTT-CaM PPI inh: 4; Pf apPOL inh: -9

Results for COc1ccccc1/C=C1\N=C(c2cc(OC)c(OC)c(OC)c2)OC1=O ?
mHTT-CaM PPI inh: 5; Pf apPOL inh: 3

Results for N#C/C(=C\c1ccc(O)cc1)c1nc(-c2ccc(Cl)c(Cl)c2)cs1 ?
mHTT-CaM PPI inh: 7; Pf apPOL inh: -6

How did Cc1cc(C)cc(N2COc3cc4c(cc3C2)OCO4)c1 do in these assays?
mHTT-CaM PPI inh: 53*; Pf apPOL inh: 1

What do the screens show for `CCNC(=O)N1CCCC(c2cccc(C(=O)NCc3ccc(N(C)C)cc3)c2)C1` (stereo unspecified)?
mHTT-CaM PPI inh: 54*; Pf apPOL inh: -4

What do the screens show for `COc1cc(/C=C2/C(=O)N(c3ccc(C)cc3)N=C2C)c([N+](=O)[O-])cc1OC`?
mHTT-CaM PPI inh: 49; Pf apPOL inh: -7

What do the screens show for `O=C(c1ccc(F)cc1)N1CCC(CCNS(=O)(=O)c2cccc3cccnc23)CC1`?
mHTT-CaM PPI inh: 45; Pf apPOL inh: -4

Results for O=S(=O)(Nc1ccc(Cl)cn1)c1ccc2[nH]c3c(c2c1)CCCC3 ?
mHTT-CaM PPI inh: 55*; Pf apPOL inh: -2

Results for FC(F)Oc1ccc(-c2cc3ccccn3c2)cc1 ?
mHTT-CaM PPI inh: 44; Pf apPOL inh: 0

How did COc1cccc(-n2nnc(C(=O)O)c2C(F)(F)F)c1 do in these assays?
mHTT-CaM PPI inh: 7; Pf apPOL inh: -2

What do the screens show for `CC1=NOC(=O)/C1=C/c1ccc(OCc2cccc(F)c2)c(Cl)c1`?
mHTT-CaM PPI inh: 1; Pf apPOL inh: -4

How did CCOc1ccc(C(=O)N2CCN=C2N2CCN(c3cccc(Cl)c3)CC2)cc1 do in these assays?
mHTT-CaM PPI inh: 100*; Pf apPOL inh: 0

What do the screens show for `O=C(Oc1ccc2c(c1)OC(=Cc1cccnc1)C2=O)c1ccncc1`?
mHTT-CaM PPI inh: 24; Pf apPOL inh: 6

What do the screens show for `COc1ccc(C)cc1NC(=O)N1CCC2(CC1)Nc1ccccc1-n1cccc12`?
mHTT-CaM PPI inh: 36; Pf apPOL inh: 2

How did Cn1nc(COc2ccccc2)c2c1CCN(Cc1ccco1)C2 do in these assays?
mHTT-CaM PPI inh: 14; Pf apPOL inh: 3

What do the screens show for `Cc1ccc(C(=O)N2CCC(CCNS(=O)(=O)c3ccc(Cl)cc3)CC2)cc1`?
mHTT-CaM PPI inh: 26; Pf apPOL inh: -3

Screening results from PubChem BioAssay.
